Anthrax LF inh2 – inhibitors of Bacillus anthracis lethal factor protease. P15917. inhibition, % at 10 µM. multiplex microsphere protease cleavage assay, LF. hit rate 0.12% among 360,000. AID 588501; further: plate controls were buffer without enzyme for full effect and enzyme alone for no effect
Target sequence (P15917 whole entry, looked up): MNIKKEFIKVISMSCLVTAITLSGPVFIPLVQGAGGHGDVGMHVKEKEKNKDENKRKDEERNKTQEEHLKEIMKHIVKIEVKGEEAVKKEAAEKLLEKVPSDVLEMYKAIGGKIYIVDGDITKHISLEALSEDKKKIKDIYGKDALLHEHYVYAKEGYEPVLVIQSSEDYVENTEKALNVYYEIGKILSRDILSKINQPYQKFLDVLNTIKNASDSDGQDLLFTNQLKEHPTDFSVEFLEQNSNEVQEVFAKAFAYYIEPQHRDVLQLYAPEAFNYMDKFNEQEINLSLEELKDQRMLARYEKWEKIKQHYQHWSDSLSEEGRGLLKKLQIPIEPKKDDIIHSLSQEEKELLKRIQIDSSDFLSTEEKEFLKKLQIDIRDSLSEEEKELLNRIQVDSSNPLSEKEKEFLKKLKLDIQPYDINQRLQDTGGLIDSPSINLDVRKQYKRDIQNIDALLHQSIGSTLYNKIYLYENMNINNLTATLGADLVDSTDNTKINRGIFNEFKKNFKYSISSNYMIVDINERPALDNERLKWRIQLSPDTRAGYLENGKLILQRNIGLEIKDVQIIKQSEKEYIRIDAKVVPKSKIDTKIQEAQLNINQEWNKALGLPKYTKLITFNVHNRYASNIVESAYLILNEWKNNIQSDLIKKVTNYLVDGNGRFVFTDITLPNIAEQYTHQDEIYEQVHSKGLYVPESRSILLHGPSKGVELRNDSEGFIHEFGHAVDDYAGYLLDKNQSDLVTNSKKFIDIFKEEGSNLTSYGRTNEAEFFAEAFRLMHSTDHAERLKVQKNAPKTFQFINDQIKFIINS
BoNT F protease – blocks Botulinum neurotoxin F light chain protease; inhibition, % at 10 µM; AID 588497; hit rate 0.22% among 360,000; Multiplex microsphere protease cleavage assay, flow cytometry; in the data active means inhibition above about 35%, passing the limit was not always enough; inconclusive means no clear call, values can overlap the other calls; further: plate controls were buffer without enzyme for full effect and enzyme alone for no effect
Vc quorum ag – inducers of Vibrio cholerae quorum light production without autoinducers; hit rate 0.16% among 350,000; activation, % at 18.7 µM; V. cholerae BH1578 lux reporter, luminescence, 6 h; AID 588436; in the data active means activation mostly above about 9.7%, no sharp cut-off; inconclusive means no clear call, values can overlap the other calls; inactive means mostly below about 3.7%
Bead autofluor – compound fluorescence in toxin protease inhibitor counterscreen; compound autofluorescence counterscreen, microsphere flow cytometry; hits give high values; fluorescence intensity (no concentration beside the values); hit rate 3.1% among 360,000; AID 624483; in the data active means fluorescence intensity above about 16000; inconclusive means no clear call, values can overlap the other calls
BoNT-A LC inh2 – inhibitors of Botulinum neurotoxin A light chain protease; hit rate 0.17% among 360,000; AID 588499; inhibition, % at 10 µM; multiplex microsphere protease substrate cleavage, flow cytometry; further: plate controls were buffer without enzyme for full effect and enzyme alone for no effect
Starred values were filed as active, the others as inactive. Most compounds without a hit are left out; they make up all but 3.5% or so of the library. Unless noted, no stated cut-off is given here; in the data, active means inhibition above about 30%; inconclusive means no clear call, values can overlap the other calls; inactive means below that.

Results for CCOc1cccc(-c2cc(NCCc3ccccn3)n3nccc3n2)c1 ?
Anthrax LF inh2: -27.5; BoNT F protease: -48.7; Vc quorum ag: inactive; Bead autofluor: 2244; BoNT-A LC inh2: 8.0

Results for Cc1ccc2cc(-c3noc(C(C)(C)C)n3)c(=O)[nH]c2c1 ?
Anthrax LF inh2: 1.5; BoNT F protease: 2.8; Vc quorum ag: inactive; Bead autofluor: 22460*; BoNT-A LC inh2: 1.5

How did CCOC(=O)c1cnc2nc(Cc3ccccc3)[nH]n2c1=O do in these assays?
Anthrax LF inh2: -1.4; BoNT F protease: 1.0; Vc quorum ag: inactive; Bead autofluor: 2794; BoNT-A LC inh2: 0.0

What do the screens show for `COCCCn1c(SCc2ccc(OC)cc2)nc2cc(OC)c(OC)cc2c1=N`?
Anthrax LF inh2: -2.5; BoNT F protease: -3.2; Vc quorum ag: inactive; Bead autofluor: 23040*; BoNT-A LC inh2: -1.1

How did CC(O)(CS(=O)(=O)c1ccccc1)C(=O)Nc1cccc(C(F)(F)F)c1 (stereo not drawn) do in these assays?
Anthrax LF inh2: 0.3; BoNT F protease: 0.3; Vc quorum ag: -0.1; Bead autofluor: 21019*; BoNT-A LC inh2: -0.7

How did CCCC1(c2ccccc2)NC(=O)N(CC(=O)c2[nH]c(C)c(C(=O)OCC)c2C)C1=O (stereo not drawn) do in these assays?
Anthrax LF inh2: -1.1; BoNT F protease: 1.8; Vc quorum ag: 0.0; Bead autofluor: 2244; BoNT-A LC inh2: -0.4

How did N#CCc1c(C#N)c(N)nc(N2CCN(Cc3ccc4c(c3)OCO4)CC2)c1C#N do in these assays?
Anthrax LF inh2: -0.2; BoNT F protease: 1.4; Vc quorum ag: -1.4; Bead autofluor: 19575*; BoNT-A LC inh2: 4.2

Results for Cc1cc(C)c(S(=O)(=O)Nc2cccnc2)c(C)c1 ?
Anthrax LF inh2: -0.1; BoNT F protease: 1.9; Vc quorum ag: inactive; Bead autofluor: 22484*; BoNT-A LC inh2: 2.2

Results for CCOC(=O)CSc1nc2c(sc(=S)n2-c2ccccc2OC)c(=O)n1Cc1ccco1 ?
Anthrax LF inh2: -3.4; BoNT F protease: -5.0; Vc quorum ag: inactive; Bead autofluor: 16526*; BoNT-A LC inh2: -0.9

What do the screens show for `CCOC(=O)c1nn(-c2ccc(F)cc2)cc1O`?
Anthrax LF inh2: 1.7; BoNT F protease: -1.4; Vc quorum ag: 1.4; Bead autofluor: 3932; BoNT-A LC inh2: -0.2

What do the screens show for `CCNC(=S)NNC(=O)c1cc(-c2cccc(OC)c2)nc2ccccc12`?
Anthrax LF inh2: -0.9; BoNT F protease: -0.1; Vc quorum ag: -0.3; Bead autofluor: 2082; BoNT-A LC inh2: 0.2

What do the screens show for `O=C(NCc1ccco1)c1ccc2c(c1)N(Cc1ccccc1)C(=O)CS2`?
Anthrax LF inh2: -1.7; BoNT F protease: -8.6; Vc quorum ag: 0.3; Bead autofluor: 25027*; BoNT-A LC inh2: -5.6

What do the screens show for `COc1ccccc1OCCNC1CCCC1`?
Anthrax LF inh2: 2.7; BoNT F protease: 1.9; Vc quorum ag: -0.2; Bead autofluor: 21707*; BoNT-A LC inh2: 0.4

What do the screens show for `COc1ccc(S(=O)(=O)N(CC(=O)NCc2ccco2)c2ccccc2)cc1`?
Anthrax LF inh2: 0.9; BoNT F protease: 1.7; Vc quorum ag: 3.8; Bead autofluor: 19214*; BoNT-A LC inh2: inconclusive

How did CC1(C)[C@H]2CC=C(CN3CCC(N4CCC(C(=O)N5CCCC5)CC4)CC3)[C@@H]1C2 do in these assays?
Anthrax LF inh2: -2.0; BoNT F protease: 3.1; Vc quorum ag: inactive; Bead autofluor: 6453; BoNT-A LC inh2: -0.9

Results for CCc1c(C)c2ccc(OCC(=O)OC)cc2oc1=O ?
Anthrax LF inh2: -4.9; BoNT F protease: -9.9; Vc quorum ag: 0.1; Bead autofluor: 17530*; BoNT-A LC inh2: inconclusive

What do the screens show for `COc1cc(S(=O)(=O)Nc2cccc(C(=O)O)c2)c(OC)cc1Cl`?
Anthrax LF inh2: 0.3; BoNT F protease: 5.5; Vc quorum ag: inactive; Bead autofluor: 20274*; BoNT-A LC inh2: inconclusive

What do the screens show for `CC1CCCN(CC(O)CN)C1` (stereo not drawn)?
Anthrax LF inh2: -18.2; BoNT F protease: -41.2; Vc quorum ag: 3.8; Bead autofluor: 17684*; BoNT-A LC inh2: -14.0

How did Cc1ccnc(SCC(=O)Nc2sc3c(c2C#N)CCC(C(C)(C)C)C3)n1 (stereo not drawn) do in these assays?
Anthrax LF inh2: -0.7; BoNT F protease: -0.9; Vc quorum ag: -3.1; Bead autofluor: 19751*; BoNT-A LC inh2: inconclusive

Results for COc1ccc(CNS(=O)(=O)c2cc(CN3C(=O)c4cccnc4C3=O)ccc2OC)cc1 ?
Anthrax LF inh2: -0.1; BoNT F protease: 2.2; Vc quorum ag: inactive; Bead autofluor: 5189; BoNT-A LC inh2: -0.6

How did c1ccc2[nH]c(NCCCN3CCOCC3)nc2c1 do in these assays?
Anthrax LF inh2: -4.6; BoNT F protease: -6.1; Vc quorum ag: inactive; Bead autofluor: 24547*; BoNT-A LC inh2: inconclusive

Results for CCOC(=O)CSC1=C(C#N)C(c2ccco2)C(C(=O)Nc2cccc(C(F)(F)F)c2)=C(C)N1 (stereo not drawn) ?
Anthrax LF inh2: -0.6; BoNT F protease: -7.7; Vc quorum ag: -0.9; Bead autofluor: 25424*; BoNT-A LC inh2: -5.7

What do the screens show for `CN1CCN(S(=O)(=O)c2ccc(NC(=O)c3ccc(F)cc3Cl)cc2)CC1`?
Anthrax LF inh2: 25.7; BoNT F protease: 47.4*; Vc quorum ag: -0.8; Bead autofluor: 3183; BoNT-A LC inh2: 4.2

How did COc1ccc(C2=NOC(C(=O)NC(C)C)C2)cc1 (stereo not drawn) do in these assays?
Anthrax LF inh2: 1.8; BoNT F protease: -13.3; Vc quorum ag: inactive; Bead autofluor: 12116; BoNT-A LC inh2: -1.4

Results for Cc1ccc(-c2nnc3n2CCCCC3)cc1 ?
Anthrax LF inh2: -1.5; BoNT F protease: -9.1; Vc quorum ag: -0.6; Bead autofluor: 2297; BoNT-A LC inh2: -0.9

Results for CC(=O)N(CCCNC(=O)c1ccccc1)C(=O)c1ccccc1 ?
Anthrax LF inh2: 0.7; BoNT F protease: -11.2; Vc quorum ag: -2.2; Bead autofluor: 2859; BoNT-A LC inh2: 0.1

How did O=S(=O)(c1ccc(N2CCCC2)cc1)C(F)(F)F do in these assays?
Anthrax LF inh2: -1.4; BoNT F protease: 1.4; Vc quorum ag: -0.2; Bead autofluor: 16476*; BoNT-A LC inh2: 0.7

How did CCOC(=O)CSc1nnc(-c2nnc(SCC(=O)OCC)n2CC)n1CC do in these assays?
Anthrax LF inh2: 4.9; BoNT F protease: 13.5; Vc quorum ag: inactive; Bead autofluor: 16806*; BoNT-A LC inh2: 11.4

Results for C/C(Cl)=C\Cn1c(O)c(N=O)c2ccccc21 ?
Anthrax LF inh2: -8.6; BoNT F protease: -5.6; Vc quorum ag: active; Bead autofluor: 3839; BoNT-A LC inh2: -1.8

Results for O=C1N/C(=C/c2ccc(N3CCOCC3)cc2)C(=O)N1Cc1ccc(F)cc1 ?
Anthrax LF inh2: -5.1; BoNT F protease: -6.7; Vc quorum ag: inactive; Bead autofluor: 18011*; BoNT-A LC inh2: -3.4

Screening results: PubChem BioAssay, several laboratories
